Experimental data from PubChem BioAssay AID1490 (National Center for Advancing Translational Sciences (NCATS), 2009).
Hit rate of the full screen: of about 310,000 compounds, about 11,000 (3.5%) were called active. Inconclusive results (about 4%) are left out. Calls come from the whole dose curve; as a rule, active = well fitted inhibition curve with a large enough effect; inconclusive = small, poorly fitted or top-dose-only effect, or another doubt; inactive = no such curve, though single readings can be large or run the other way. Shown is part of a subset that was picked to be rich in actives.

target: 4'-phosphopantetheinyl transferase ffp (Bacillus subtilis) (UniProt Q9F4F7); experiment: qHTS Assay for Inhibitors of Bacillus subtilis Sfp phosphopantetheinyl transferase (PPTase); details: Biochemical Sfp PPTase activity;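 note: the enzyme is Sfp with the accession as filed and its product quenches rhodamine fluorescence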;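 for Largest response in the series, negative = inhibition: 0% = enzyme reaction without inhibitor and -100% = no enzyme wells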
Outline: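 With Hepes-Na pH 7.6 buffer containing 10 mM MgCl2, Sfp (15 nM) modified BHQ-2-YbbR (12.5 uM) using rhodamine-CoA (5 uM). Two reads 30 minutes apart at 525/598 nm yielded each well's rate.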
Potency is the fitted concentration of half-maximal effect.

Largest response in the series, negative = inhibition, inactive:
O=C(/C=C/c1ccc2c(c1)OCCO2)c1ccc(O)cc1 -4.02%
COC(=O)c1ccc(/C=N/N2C(C)CCCC2C)cc1 (stereo not drawn) 13.3%
O=[N+]([O-])c1cccc2ncccc12 8.82%
S=C(NCCc1ccccc1)Nc1ccccc1 -0.65%
COC(=O)c1ccc(OC(=O)c2cnccn2)cc1 -8.15%
COc1cccc(C(=O)NC(=O)Nc2nc(C)cc(C(F)(F)F)n2)c1 14.9%
CS(=O)(=O)c1ccccc1C(=O)Nc1ccc2sccc2c1 8.96%
Clc1cccc(CN2COc3c(cc(Cl)c4cccnc34)C2)c1 -2.55%
Cc1cc(C(F)F)nn1CC(=O)NC1CCCCCC1 15.4%
O=C(CCn1nnc2ccccc21)OCC(=O)c1ccc([N+](=O)[O-])cc1 30.5%
O=C1CC(N2CCN(c3ccc(F)cc3)CC2)C(=O)N1c1ccccc1 (stereo not drawn) 0.505%
COC(=O)c1cccc(N(CC(=O)NCC2CCCO2)C(=O)CCC(=O)Nc2cc(C)on2)c1 (stereo not drawn) -5.12%
O=C(Nc1sc2c(c1-c1nc3ccccc3[nH]1)CCCC2)C1CC1 11.4%
O=c1[nH]c(-c2cccs2)nc2ccccc12 -0.0388%
CCOC(=O)/C(C#N)=C/c1ccc(N2CCCCC2)cc1 -25.4%
CCOc1ccc(N/C(N)=N/c2nc(C)c(C)c(=O)[nH]2)cc1 12.8%
CCOc1cc(C)ccc1OCc1nnc(SCC(=O)Nc2cccc(C(=O)O)c2)n1-c1ccccc1 22.3%
CCOC(=O)C1CCN(S(=O)(=O)c2c(C)noc2C)CC1 0.623%
COC(=O)C1=C(C)N=C2SC(C)C(=O)N2C1/C=C/c1ccccc1 (stereo not drawn) 18.9%
Cc1ccc(C(=O)N/C(=C/c2ccco2)C(=O)NCCc2c[nH]c3ccccc23)cc1C 21.3%
NNC(=O)c1oc2nc(-c3ccccc3)cc(-c3ccco3)c2c1N -13.3%
O=C(Nc1nnc(S(=O)(=O)N2CCOCC2)s1)c1cccc(Br)c1 19.1%
COc1ccccc1CC(=O)Nc1ccc(S(=O)(=O)N2CCCC2)cc1 4.84%
CC(=N\NC(=O)c1cc(Br)ccc1O)/C(=N/O)C(=O)Nc1ccccc1 16.6%
CC(C)c1cc(C(=O)N/N=C/c2ccoc2)c(O)c(C(C)C)c1 13.5%
CC(=O)Nc1ccc(S(=O)(=O)N2CCC(C(=O)N[C@@H](Cc3ccccc3)C(=O)O)CC2)cc1 27.7%
COc1ccc(-c2onc3ccc(C(C)=O)cc23)cc1 15.7%
CCOC(=O)CCc1c(C)c(C#N)c2[nH]c3ccccc3n2c1=O -12.3%
COc1ccc2oc(=N)c(C(=O)Nc3ccc(Br)cc3)cc2c1 17.1%
CCN(CC)CCCNC(=O)COc1ccc2oc3c(c2c1)CCCC3 3.63%
COc1cccc(NC(=O)C2C(c3ccccc3)C2(Cl)Cl)c1 (stereo not drawn) 11.1%
O=C(c1cc(C(=O)N2CCN(c3ccc(F)cc3)CC2)cc([N+](=O)[O-])c1)N1CCN(c2ccc(F)cc2)CC1 21.7%
CS(=O)(=O)c1ccc(Cl)c(NC(=O)Nc2ccccc2)c1 7.87%
C#CCOc1ccc(/C=C2/C(=O)NN(c3ccccc3)C2=O)cc1OC 8.7%
O=C(c1ccc(S(=O)(=O)N2CCCC2)cc1)N1CCN(c2ccccc2F)CC1 11.7%
CCc1cc(=O)oc2c(C)c(OCC(=O)N3CC[C@@]4(O)CCCC[C@H]4C3)ccc12 6.44%
O=C(/C=C/c1ccco1)Nc1ccc(Oc2ccccc2)cc1 2.06%
COc1cc(/C=C(/NC(=O)c2ccc(Cl)cc2Cl)C(=O)O)cc(OC)c1OC 1.15%
COc1ccc(OC)c(NC(=O)c2ccc3c(c2)CCN3S(C)(=O)=O)c1 9.13%
COc1ccc(CNC(=O)c2nnn(CC(=O)Nc3cc(C)cc(C)c3)c2N)cc1 -8.71%
Cc1ccc(NC(=O)/C(=C\c2ccccc2)NC(=O)c2ccco2)cc1 12.3%
C=CCNC(=S)N/N=C/c1ccc(C)s1 10%
CCc1nc2ccc(C(=O)N3CCN(c4cccc(Cl)c4)CC3)cc2nc1CC -10.1%
Cn1c(SCC(=O)Nc2ccc(Br)cc2F)nnc1-c1ccco1 1.27%
COC(=O)C(NS(=O)(=O)c1ccc(F)cc1)c1ccccc1 (stereo not drawn) 16.1%
CCc1c(C)nc(N)n2c(SCC(=O)NC3CCCCC3)nnc12 11.3%
Cc1cccc(NC(=O)NC2(C)CCS(=O)(=O)C2)c1 (stereo not drawn) 14.2%
Cc1onc(-c2ccccc2)c1C(=O)N1CCN(S(=O)(=O)c2ccccc2C(F)(F)F)CC1 21.8%
CCSc1nc2sc3c(c2c(=O)[nH]1)CC(C)(C)OC3 1.72%
CC(C)C(=O)Nc1ccc2oc(=O)ccc2c1 13.6%
CC(=O)c1cc2c(cc1NC(=O)Cn1nc(-c3ccc(F)cc3)ccc1=O)OCO2 8.25%
O=C(c1cccnc1)N1CCN(S(=O)(=O)c2cccs2)CC1 2.77%
CCCCn1c(N)c(N(CC)C(=O)c2ccccc2C(F)(F)F)c(=O)[nH]c1=O 6.91%
O=C(COC(=O)c1cccs1)NCc1cccs1 10.5%
Cc1cc(Nc2ccccc2)n(C(=O)c2ccc(N)cc2)n1 -8.73%
COc1ccc(C2CC(c3ccc([N+](=O)[O-])cc3)=NN2C(C)=O)cc1 (stereo not drawn) 0.697%
O=C(c1cccc(C(=O)N2CCN(c3ccc(F)cc3)CC2)c1)N1CCN(c2ccc(F)cc2)CC1 -15.2%
CCOC(=O)CSC1=C(C#N)C(c2sccc2C)CC(=O)N1 (stereo not drawn) 10.2%
CCOC(=O)CSc1nc2sc3c(c2c(=O)[nH]1)CC(C)(C)OC3 -10.3%
O=C(Nc1ccc(-n2cccn2)cc1)C1CCN(Cc2ccsc2)CC1 -0.783%
COc1cccc(NC(=O)C(=O)c2cn(CC(=O)N3CCOCC3)c3ccccc23)c1 11.1%
COc1ccc2c(c1)c1nc3n(c(=O)c1n2CC(=O)Nc1ccccc1)CCS3 1.1%
CCc1c(C)c2ccc(OC3CCCCC3=O)cc2oc1=O (stereo not drawn) -0.0226%
CCOC(=O)[C@@H]1[C@H]2COc3cc(OC)ccc3[C@H]2N2C(=O)N(c3ccc(F)cc3)C(=O)[C@]12C 11.1%
COc1cc(Cl)ccc1OCc1cc(C(=O)N2CC[C@@H]3CCCC[C@H]3C2)no1 -14.4%
CCOC(=O)c1c(NC(=O)CCC(=O)NCc2ccco2)sc2c1CCCC2 -8.63%
CC(C)c1ccc(NC(=O)[C@@H](NC(=O)N2CC(=O)Nc3ccccc32)C(C)C)cc1 4.22%
N#Cc1c(C(F)(F)F)cc(-c2ccc(Cl)cc2)nc1SCC(=O)O 7.84%
CC(=O)CCC(=O)c1ccc2ccccc2c1 7.52%
CCC(=O)Nc1nc(C)c(C(=O)Nc2cccc(Cl)c2)s1 8.26%
CCCn1c(C2CCCN2c2nc(-c3ccc(C)cc3)cs2)nc2cc(Cl)c(N3CCCCC3)cc21 (stereo not drawn) -23.2%
C/C=C/C=N/NC(=O)c1ccncc1 -22.5%

Potency, active:
CCS(=O)(=O)c1cc([N+](=O)[O-])c(Sc2ccccc2N)s1 3.98 µM
Cc1nc(N2CCOCC2)sc1C(=O)NN 56.2 µM
N#Cc1c(N)sc2c1CCN(C(=O)OCc1ccccc1)C2 20 µM
Cc1nc(C)c(-c2csc(NCCc3ccccc3)n2)s1 50.1 µM
CNC(=S)N/N=C/c1ccc(N2CCOCC2)s1 8.91 µM
Cc1ccccc1NC(=O)CN1C(=O)N/C(=C\c2cccn2-c2cccc(C(=O)O)c2)C1=O 20 µM
CN(Cc1ccco1)c1ncncc1-c1ccoc1 79.4 µM
O=C(c1ccc[nH]c1=S)N1CCN(S(=O)(=O)c2ccc(Br)cc2Cl)CC1 79.4 µM
COc1ccc(-c2nn(-c3ccccc3)cc2/C=C2/SC(=S)N(CCCC(=O)O)C2=O)c(C)c1 56.2 µM
Oc1ccc(C2Nc3cccc4cccc(c34)N2)cc1 35.5 µM
CCCCCCCCCCOC(=O)Cn1c(COc2ccc(C)cc2)[n+](C)c2ccccc21 31.6 µM
Cn1sc(=O)c2cc(S(=O)(=O)NC3CC3)ccc21 11.2 µM
O=C(c1c(Cl)cccc1Cl)N1CCN(c2cccc3[nH]ccc23)CC1 89.1 µM
Cc1ccc(-c2c3c(=O)n(C)c(=O)n(C)c3cn2-c2ccccc2O)cc1 56.2 µM
S=c1[nH]nc(-c2cc(-c3ccccc3)n[nH]2)n1/N=C/c1c2ccccc2cc2ccccc12 50.1 µM
O=C(Oc1ccc(Br)cc1C(=S)N1CCOCC1)c1cccc([N+](=O)[O-])c1 50.1 µM
O=C(NNC(=S)NCCCN1CCOCC1)c1ccncc1 28.2 µM
CN(C(=O)COC(=O)c1cc(-c2ccco2)nc2ccccc12)C1CCS(=O)(=O)C1 (stereo not drawn) 28.2 µM
S=c1[nH]c(-c2cccs2)cn1-c1ccccc1 15.8 µM
COC(=O)C1=C(C(=O)OC)C(c2cc([N+](=O)[O-])ccc2O)c2sc(=O)[nH]c2S1 (stereo not drawn) 44.7 µM
CCC(c1nnnn1Cc1ccco1)N(Cc1cc2cc(OC)ccc2[nH]c1=O)C1CCCCC1 (stereo not drawn) 3.55 µM
